The nature of assay [1]: Cell Viability - BJ (AID 421; calls by dose curve;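 also: potency is read from the fitted curve at half-maximal effect; cells exposed to compound for 40 hours at 37 °C before readout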). The settings on record: BJ fibroblast viability, qHTS. In short, it runs like this:
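Cytotoxicity in human BJ foreskin fibroblasts is scored as loss of cellular ATP after a 40-hour exposure, measured by luciferase luminescence. Controls are DMSO and 100 uM tamoxifen.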
A general note: Quantitative high-throughput screening tests each substance at several concentrations.

The nature of assay [2]: Cell Viability - Hek293 (AID 427;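 active = compounds whose dose-response curve shows a full or clear partial loss of cell viability, called from curve shape rather than a numeric limit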;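 also: potency is read from the fitted curve at half-maximal effect; cells exposed to compound for 40 hours at 37 °C before reading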). The conditions noted are these: qHTS. The essentials:
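qHTS, human embryonic kidney (adenovirus-transformed) cells; 40 hr cpd, 37 °C; CellTiter-Glo ATP luminescence. Norm: DMSO = 0, 100 uM tamoxifen = 100% inhibition. Hill-fit AC50.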

For assay [3], the target named is Cytochrome P450 3A4 (Homo sapiens) (UniProt P08684). Put plainly: qHTS Assay for Inhibitors and Substrates of Cytochrome P450 3A4 (AID 884). Also: series mostly up to about 57 µM; % is scaled to controls: 0 for no effect and ±100 for the full control effect; nearly all actives have a fitted effect of over 50% in size. In short, it runs like this: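 20 nM human CYP3A4 with 25 uM Luciferin-PPXE (at KM) in 200 mM KPO4, preincubated 10 min with compound; NADPH regeneration started a 60 min RT reaction. Luciferin detected by luminescence, normalized to 57 uM ketoconazole as full inhibition.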

A short description of assay [4]: qHTS Assay for Identification of Small Molecule Inducers of Hypoxia Response (AID 2120; active = well fitted curve in the direction sought with a large enough effect in the signal ratio, with a control signal flat, not every such curve was filed as active; the % refers to the signal ratio; also: 0% is about no effect). In short, it runs like this: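 HRE-bla ME-180 cells in Opti-MEM with 0.5% dialyzed FBS, pre-plated 4-5 h, then compound titration for 17 h at 37 degrees Celsius. CCF4 loaded 2.5 h at room temperature; 460/530 nm ratio gave %Activity and AC50 for induction.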
The nature of assay [5]: qHTS assay for small molecule antagonists of retinoid X receptor alpha signaling (AID 588546).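 Also: cells stimulated with 9-cis-retinoic acid as agonist; % is scaled to controls: 0 for no effect and ±100 for the full control effect.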 The settings on record: HEK293T RXRa-UAS-bla, beta-lactamase ratio, antagonist mode; measured here: W530 green channel, cytotoxicity proxy. In short, it runs like this: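 Beta-lactamase reporter inhibition, read as CCF4 fluorescence ratio (ex 405, em 460/530 nm) after 2 h at RT. HEK293T UAS-bla cells, 2500/well, were stimulated with 9-cis-RA at 500 or 100 nM final alongside test compound for 18 h at 37 C.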

The nature of assay [6]: qHTS assay for environmental chemicals that activate the Aryl hydrocarbon Receptor (AhR) signaling pathway (AID 651777). Also: % of control where 0% means no effect; nearly all actives have a fitted effect of over 15% in size. The conditions noted are these: 1A2-DRE human hepatoma cells, luciferase, 24 h; activation: stronger effect = higher value. In short, it runs like this:
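Luminescence read-out: One-Glo added for 30 min at RT after 24 hr compound treatment (37 C, 5% CO2) of human hepatoma cells expressing a DRE/CYP1A2 promoter–luciferase reporter; increased signal indicates AhR activation.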

Assay [7] addresses Peroxisome proliferator-activated receptor alpha (Homo sapiens) (UniProt Q07869). Put plainly: qHTS assay for small molecule agonists of the peroxisome proliferator-activated receptor alpha (PPARalpha) signaling pathway (AID 651778). Also: potency is read from the fitted curve at half-maximal effect. As to max response: % of control where 0% means no effect. The conditions noted are these: PathHunter PPARalpha complementation, chemiluminescence, 6 h; max response: stronger effect = higher value. In short, it runs like this:
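Enzyme-fragment complementation assay in which ligand-bound PPARalpha translocates and forms an active enzyme that generates chemiluminescence. Cells were plated overnight, exposed to compound for 6 hr at 37 C, and then given detection reagent for 60 min at room temperature.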

Assay [8] can be described thus: qHTS assay for small molecule agonists of the antioxidant response element (ARE) signaling pathway measured by Nrf2-dependant transcriptional activity - cell viability counter screen (AID 720653; active = well fitted curve in the direction sought with a large enough effect in the repeat runs; an effect the other way counts as inactive or inconclusive; also: % is scaled to controls: 0 for no effect and ±100 for the full control effect). The settings on record: ARE-bla HepG2 viability, CellTiter-Glo ATP luminescence, 16 h; max response: stronger effect = lower value. In short, it runs like this: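 ARE-bla HepG2 cells treated with compounds for 16 h at 37C; this counter screen measures viability as intracellular ATP by CellTiter-Glo luminescence after 30 min at room temperature.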

The nature of assay [9]: qHTS assay for cell viability of HEK293 cells (AID 743288). Also: % is scaled to controls: 0 for no effect and ±100 for the full control effect; nearly all actives have a fitted effect of over 50% in size. The settings on record: ATP luminescence (CellTiter-Glo), 18 h; max response: stronger effect = lower value. The essentials:
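The Tox21 protocol used parental HEK293 cells treated for 18 h at 37 C with compounds delivered by pintool; ATP-coupled luminescence after 30 min at room temperature gave viability.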

The target in assay [10] is Cytochrome P450 2C19 (Homo sapiens) (UniProt P33261). Kind of assay: qHTS for inhibitors of CYP2C19 against the NCATS DSHEA and TCM libraries (AID 1919974).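 Also: luminescence from luciferin released by CYP2C19 oxidation of a pro-luciferin substrate.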 Also: potency is read from the fitted curve at half-maximal effect. In short, it runs like this:
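Luminescent P450-Glo format: compounds preincubated 15 min with enzyme and luciferin substrate, reaction run 30-45 min after NADPH regeneration solution. Intraplate controls: ketoconazole for CYP3A4 and CYP2C19, sulfaphenazole for CYP2C9.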

The target in assay [11] is Cytochrome P450 1A2 (Homo sapiens) (UniProt P05177). Put plainly: p450-cyp1a2 (AID 410; calls by dose curve; also: potency is read from the fitted curve at half-maximal effect). The essentials:
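20nM CYP1A2 with 100uM Luciferin-ME (at Km) in 100mM KPO4; compound preincubated 10 min, NADPH regeneration added, 60 min at room temperature. Luciferin quantified by luminescence after detection reagent; normalized to 57 uM furafylline.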

The target in assay [12] is Glucocorticoid receptor (Homo sapiens) (UniProt P04150). Kind of assay: GR-EFC Redistribution (AID 451; calls by dose curve; also: potency is read from the fitted curve at half-maximal effect). The conditions noted are these: CHO-K1 GR-EFC translocation, beta-gal luminescence, 2 h. In short, it runs like this:
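CHO-K1 cells expressing nuclear EA and GR-ED fragments of b-gal; compounds titrated up to 46 uM final, 2 h at 37 C. GR nuclear translocation read as complemented b-gal luminescence after 1 h RT detection.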

In assay [13] the target is Cytochrome P450 2C19 (Homo sapiens) (UniProt P33261). Put plainly: qHTS Assay for Inhibitors and Substrates of Cytochrome P450 2C19 (AID 899). Also: % is scaled to controls: 0 for no effect and ±100 for the full control effect; nearly all actives have a fitted effect of over 60% in size. In short, it runs like this:
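5 nM human CYP2C19 with 10uM Luciferin-H EGE (at KM) in 50mM KPO4, compound preincubated 10 min at 37C, then NADPH regeneration for 60 min at 37C. Luciferin read by luminescence after detection reagent; normalized to 57uM ketoconazole as full inhibition.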

Several values for one entry are separate records, joined by “and”; a condition that tells them apart may be missing. Identical values can stand only once. Records with an inconclusive call do not appear. Activity calls are given as the source filed them. Unless noted, calls follow the shape of the dose curve; as a rule, active = well fitted curve in the direction sought with a large enough effect; inconclusive = small, poorly fitted or top-dose-only effect, or another doubt; inactive = no such curve, though single readings can be large; an effect the other way counts as inactive or inconclusive. Bounds are passed on as bounds.

Chain of Cytochrome P450 3A4 (Homo sapiens) (P08684 whole entry, looked up): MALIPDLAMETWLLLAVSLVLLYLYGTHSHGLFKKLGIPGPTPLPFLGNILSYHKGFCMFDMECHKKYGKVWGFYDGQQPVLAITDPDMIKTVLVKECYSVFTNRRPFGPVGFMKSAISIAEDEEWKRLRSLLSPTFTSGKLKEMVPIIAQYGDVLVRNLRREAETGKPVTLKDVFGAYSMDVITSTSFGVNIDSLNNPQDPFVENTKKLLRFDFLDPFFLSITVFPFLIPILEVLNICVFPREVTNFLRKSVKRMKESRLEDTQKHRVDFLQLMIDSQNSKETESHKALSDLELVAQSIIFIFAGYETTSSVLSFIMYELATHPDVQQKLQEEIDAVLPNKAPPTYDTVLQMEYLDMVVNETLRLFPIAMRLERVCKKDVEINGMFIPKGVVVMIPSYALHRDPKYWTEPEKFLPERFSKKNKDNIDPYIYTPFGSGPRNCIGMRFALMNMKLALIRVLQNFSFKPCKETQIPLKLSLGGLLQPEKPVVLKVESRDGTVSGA
Chain of Peroxisome proliferator-activated receptor alpha (Homo sapiens) (Q07869 whole entry, looked up, the tested form may be a part): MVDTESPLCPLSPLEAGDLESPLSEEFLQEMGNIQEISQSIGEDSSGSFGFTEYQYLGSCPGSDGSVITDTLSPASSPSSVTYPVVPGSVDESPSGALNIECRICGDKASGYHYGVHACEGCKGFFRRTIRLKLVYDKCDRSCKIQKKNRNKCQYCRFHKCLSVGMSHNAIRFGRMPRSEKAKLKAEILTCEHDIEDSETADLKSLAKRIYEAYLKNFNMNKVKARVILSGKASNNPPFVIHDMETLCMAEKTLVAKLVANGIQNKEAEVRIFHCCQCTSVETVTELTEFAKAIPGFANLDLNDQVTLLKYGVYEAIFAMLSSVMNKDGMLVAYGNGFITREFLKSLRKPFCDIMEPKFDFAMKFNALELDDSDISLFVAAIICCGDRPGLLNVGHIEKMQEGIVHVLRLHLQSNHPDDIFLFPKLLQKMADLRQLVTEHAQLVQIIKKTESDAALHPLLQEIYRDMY
Chain of Cytochrome P450 2C19 (Homo sapiens) (P33261 whole entry, looked up): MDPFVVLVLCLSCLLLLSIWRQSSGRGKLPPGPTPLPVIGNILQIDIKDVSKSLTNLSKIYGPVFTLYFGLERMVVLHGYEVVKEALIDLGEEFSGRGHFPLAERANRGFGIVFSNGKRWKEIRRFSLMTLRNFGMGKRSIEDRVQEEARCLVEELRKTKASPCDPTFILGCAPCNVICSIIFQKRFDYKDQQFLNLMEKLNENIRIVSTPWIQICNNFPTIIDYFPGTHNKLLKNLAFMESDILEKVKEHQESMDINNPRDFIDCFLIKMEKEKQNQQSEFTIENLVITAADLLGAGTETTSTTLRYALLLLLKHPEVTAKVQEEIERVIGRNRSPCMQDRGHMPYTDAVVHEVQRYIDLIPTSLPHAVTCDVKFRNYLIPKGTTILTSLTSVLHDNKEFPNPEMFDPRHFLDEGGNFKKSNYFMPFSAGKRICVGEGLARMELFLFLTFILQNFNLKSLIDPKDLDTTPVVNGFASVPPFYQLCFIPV
Chain of Cytochrome P450 1A2 (Homo sapiens) (P05177 whole entry, looked up): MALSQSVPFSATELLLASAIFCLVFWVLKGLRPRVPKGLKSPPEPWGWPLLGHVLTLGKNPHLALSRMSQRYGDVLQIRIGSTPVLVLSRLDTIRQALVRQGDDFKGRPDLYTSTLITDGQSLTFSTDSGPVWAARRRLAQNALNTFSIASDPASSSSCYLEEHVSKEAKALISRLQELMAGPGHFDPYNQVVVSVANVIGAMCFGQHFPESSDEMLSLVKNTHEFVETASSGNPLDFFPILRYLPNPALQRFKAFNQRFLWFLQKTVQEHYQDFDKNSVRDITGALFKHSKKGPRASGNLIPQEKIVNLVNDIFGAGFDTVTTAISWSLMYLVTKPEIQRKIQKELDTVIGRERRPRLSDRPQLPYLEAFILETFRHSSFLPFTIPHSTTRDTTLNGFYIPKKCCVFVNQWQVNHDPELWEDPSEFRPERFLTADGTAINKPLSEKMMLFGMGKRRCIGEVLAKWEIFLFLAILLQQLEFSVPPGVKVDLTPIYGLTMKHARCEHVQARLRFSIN
Chain of Glucocorticoid receptor (Homo sapiens) (P04150 whole entry, looked up, the tested form may be a part): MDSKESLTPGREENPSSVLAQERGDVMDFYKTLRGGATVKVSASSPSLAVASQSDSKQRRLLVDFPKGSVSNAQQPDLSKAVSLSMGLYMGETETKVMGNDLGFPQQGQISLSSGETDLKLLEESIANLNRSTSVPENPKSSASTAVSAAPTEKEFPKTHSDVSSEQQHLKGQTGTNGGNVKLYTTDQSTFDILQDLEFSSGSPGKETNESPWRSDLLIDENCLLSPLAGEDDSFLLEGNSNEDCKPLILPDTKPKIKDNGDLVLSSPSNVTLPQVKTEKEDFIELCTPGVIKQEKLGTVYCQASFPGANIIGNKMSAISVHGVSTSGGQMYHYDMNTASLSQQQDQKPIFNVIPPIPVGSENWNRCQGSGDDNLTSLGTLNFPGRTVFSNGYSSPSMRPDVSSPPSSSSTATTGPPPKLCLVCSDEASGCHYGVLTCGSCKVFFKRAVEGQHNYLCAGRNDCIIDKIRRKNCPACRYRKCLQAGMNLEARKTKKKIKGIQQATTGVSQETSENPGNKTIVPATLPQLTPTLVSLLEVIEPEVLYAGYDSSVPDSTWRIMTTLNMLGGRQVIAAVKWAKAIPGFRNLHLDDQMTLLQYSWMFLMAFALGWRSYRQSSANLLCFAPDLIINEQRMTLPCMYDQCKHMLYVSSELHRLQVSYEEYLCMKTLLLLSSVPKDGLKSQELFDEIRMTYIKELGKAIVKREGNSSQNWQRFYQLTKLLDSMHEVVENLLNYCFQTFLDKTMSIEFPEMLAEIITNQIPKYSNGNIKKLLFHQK

Take `CCCCCCCCCCCCCC(=O)O`: the Potency was > 92 µM (inactive) in assay [1], > 92 µM (inactive) in assay [2] and 22.4 µM (active) in assay [7]. For the same compound, in [3], the Potency entry was “inactive”. The result in [4] was inactive. Further, the max response in assay [5] was 9.83% and 0.375%; in [8], 1.31% (inactive) and -9.4% (inactive); in assay [9], 2.25% (inactive) and -11.5% (inactive). Moreover, in assay [6], the activation is -0.758% (inactive) and 0.233% (inactive).
As for `C=C1C[C@@]23CC[C@H]4[C@@](C)(CCC[C@@]4(C)C(=O)O[C@@H]4O[C@H](CO)[C@@H](O)[C@H](O)[C@H]4O[C@@H]4O[C@H](CO)[C@@H](O)[C@H](O)[C@H]4O)[C@@H]2CC[C@]1(O[C@@H]1O[C@H](CO)[C@@H](O)[C@H](O)[C@H]1O[C@@H]1O[C@H](CO)[C@@H](O)[C@H](O)[C@H]1O)C3`, the Potency entry in assay [10] was “inactive”.
Turning to `C=CCc1ccc(OC)c(OC)c1`, the Potency in assay [1] and in assay [2] was > 92 µM (inactive) each time. The Potency result in [3] and in assay [10] was “inactive” throughout. For the same compound, the result in [4] was inactive. Besides, the max response is -6.05% and 0.363% in assay [5]; 8.14% (inactive) and -0.977% (inactive) in [7]; -3.29% (inactive) and -7.51% (inactive) in assay [8]; 3.16% (inactive) and -7.18% (inactive) in assay [9]. Further, the activation in [6] was 0.456% (inactive) and 0.0921% (inactive).
Consider `C=C(C)[C@H]1CC=C(CO)CC1`, for which, in assay [10], the Potency was 12.6 µM (active).
The same measure, in the same setting: under `CC(C)=CCC[C@](C)(O[C@@H]1O[C@H](CO)[C@@H](O)[C@H](O)[C@H]1O)[C@H]1CC[C@]2(C)[C@@H]1[C@H](O)C[C@@H]1[C@@]3(C)CC[C@H](O)C(C)(C)[C@@H]3[C@@H](O[C@@H]3O[C@H](CO)[C@@H](O)[C@H](O)[C@H]3O)C[C@]12C` stands “inactive”.
Take `Cc1ccc(O)c(O)c1`: the Potency entry in assay [10] was “inactive”.
`CCCCCCCCCCCC(=O)O`: the Potency in [1] and in assay [2] was > 92 µM (inactive) throughout. The Potency entry in assay [3] was “inactive”. The compound was called inactive in [4]. The max response was 24.4% and 28.8% in assay [5]; 9.6% (inactive) and 16.5% (inactive) in [7]; 8.32% (inactive) and -0.379% (inactive) in assay [8]; -8.75% (inactive) and -7.33% (inactive) in assay [9]. For the same compound, in assay [6], the activation was 0.903% (inactive) and 1.44% (inactive).
As to `O=c1cc(-c2ccc(O)c(O)c2)oc2cc(O[C@@H]3O[C@@H](CO)[C@@H](O)[C@@H](O)[C@H]3O)cc(O)c12`, the Potency in assay [11] was 39.8 µM (active); in [12] it was > 46 µM (inactive). Besides, the Potency result in assay [13] was “inactive”.
Take `C[C@@H]1OC(O[C@H]2[C@H](O)[C@@H](O)[C@H](OC[C@H]3O[C@@H](OC(=O)[C@]45CCC(C)(C)C[C@@H]4C4=CCC6[C@@]7(C)CC[C@H](OC8OC[C@H](O)[C@H](O)[C@H]8OC8O[C@@H](C)[C@H](O)[C@@H](O)[C@H]8O)[C@@](C)(CO)C7CC[C@@]6(C)[C@]4(C)CC5)[C@H](O)[C@@H](O)[C@@H]3O)O[C@@H]2CO)[C@H](O)[C@H](O)[C@H]1O` (some centres not stated): the Potency entry in assay [10] is “inactive”.
Consider `CCCCCCCCC[C@@H](O)CC(=O)CCc1ccc(O)c(OC)c1`, for which the Potency in [10] is 6.31 µM (active).

The record behind these values is PubChem BioAssay (NCATS).
